Bioassay records as filed in PubChem BioAssay.
In the library only some 4.1% were active in any assay of this set; here they are far more common.
TROY NFkB inh: inhibitors of TROY-driven NF-kB signaling, primary screen, Q293 LMP1-TROYcd cells, NF-kB luciferase, uHTS; Q293 LMP1-TROYcd NF-kB luciferase reporter, 4 h; inhibition, % at 10 µM; 360,000 compounds, 0.98% hits; AID 1347056, 2019;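 active = compounds whose plate-normalised and pattern-corrected inhibition of the luciferase reporter signal at the single screening dose is 50% or more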
LMP1 NFkB inh: EBV LMP1-driven NF-kappaB luciferase reporter inhibitors, primary screen, cell-based, luminescence, single point; LMP1-induced NF-kappaB luciferase reporter cells; inhibition, % at 12.5 µM; 350,000 compounds, 0.69% hits; AID 504558, 2011; in the data active = inhibition above about 41%; inconclusive = no clear call, values can overlap the other calls;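 also: 0% = neutral control wells and 100% = reference inhibitor control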
MITF TRPM1 inh: inhibitors of MITF-dependent TRPM1 promoter reporter, primary screen, cell-based, SK-MEL-5, single point, luciferase. AID 488899, 2010. 330,000 compounds, 0.83% hits. SK-MEL-5 TRPM1 promoter luciferase, 24 h. inhibition, % at 12.5 µM;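 active = mean inhibition across replicates of 60% or more, whatever share of single replicates reaches that level; inconclusive = some that reach 60%, reason not given; inactive = mean inhibition across replicates below 60%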
Peg3 prom inh-1: Peg3 promoter-driven luciferase inhibitors, primary screen, cell-based, HeLa, luciferase luminescence | HeLa PEG-Prom luciferase reporter, overnight | inhibition, % at 20 µM | 360,000 compounds, 1.7% hits;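 active = inhibition of at least 50% at 20 µM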
TWEAK-Fn14 inh: inhibitors of TWEAK-Fn14 signaling, primary screen, luciferase reporter cells, uHTS | 360,000 compounds, 2% hits | TWEAK-stimulated Fn14 reporter cells, luciferase luminescence, 8 h | inhibition, % at 10 µM; in the data active = inhibition above about 50%
Shn3 3UTR inh: reduction of Shn3 3'UTR firefly luciferase signal, primary screen, Schnurri-3 inhibitor project, cell-based, Clone20 osteoblasts, set 2 | 360,000 compounds, 0.52% hits | Clone20 osteoblast Shn3 3'UTR firefly luciferase, 24 h | inhibition, % at 12.5 µM;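 active = mean inhibition of at least 75% with every replicate also reaching 75%; inconclusive = mean inhibition at least 75% but some replicate below; inactive = mean inhibition below 75%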;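 also: 0% = median of neutral control wells and 100% = pilot-screen positive control compound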
Peg3 prom inh-2: Peg3 promoter reporter inhibitors, retest, confirmation, cell-based, HeLa, luciferase reporter, single concentration. shares compounds with Peg3 prom inh-1. HeLa PEG-Prom luciferase reporter, luminescence, overnight. inhibition, % at 20 µM. 1,300 compounds, 84% hits. AID 602417, 2012;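 active = at 20 µM dose, 40% or more inhibition averaged across four replicates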
Starred values were filed as active, the others as inactive; ? = inconclusive; · = no result shown; ! = a repeat was not active.

SMILES	TROY NFkB inh	LMP1 NFkB inh	MITF TRPM1 inh	Peg3 prom inh-1	TWEAK-Fn14 inh	Shn3 3UTR inh	Peg3 prom inh-2
COc1ccc(-c2csc(NC(=O)CSC(C)C(=O)Nc3cc(C)on3)n2)cc1OC (configuration not stated)	1	7	3	-4	8	25	·
COC1=CC(=O)c2c(ccc3ncnc(N)c23)C1=O	54*	83*	113*	93*	100*	97*	99*
O=c1c2ccccc2nc(-c2ccco2)n1Cc1ccccc1	-79	-13	-101	-238	-1	-78	·
CC(=O)NC(c1ccc(C(C)C)cc1)c1ccc2cccnc2c1O (configuration not stated)	14	57*	?	57*	14	92*	70*
CCOC(=O)/C(=C\c1ccccc1)C(=O)CCN1CCOCC1	0	1	84*	97*	21	21	86*
CC(=O)Nc1cccc(-c2ccnc3c2CC(C)(C(=O)Nc2cccc(C(F)(F)F)c2)O3)c1 (configuration not stated)	27	·	·	52*	21	23	62*
Cc1cc(C)c2nc(N(CCCN(C)C)C(=O)c3ccc(S(=O)(=O)N4CCCCCC4)cc3)sc2c1	-16	0	19	80*	-27	22	99*
COc1ccc(C2c3ccc4ccccc4c3Oc3ncn(CCCO)c(=N)c32)cc1 (configuration not stated)	7	-3	16	65*	-9	8	86*
O=C(Nc1cccc(F)c1)C1CC(=O)N(c2ccc(Br)cc2)C1 (configuration not stated)	0	-8	2	19	-2	-1	·
Cc1sc2ncn(CC(=O)N3CCN(c4ccc(F)cc4)CC3)c(=O)c2c1S(=O)(=O)N1CCOCC1	-8	-5	3	13	21	-3	·
COc1ccc(-n2nc3c(N4CCC(C(=O)NCCc5ccco5)CC4)nnc(C)c3c2C)cc1	6	1	38	10	-15	9	·
O=C(N/N=C/c1cccs1)c1n[nH]c2c1CCCC2	68*	68*	57	78*	93*	59	56*
C=CCNc1ncnc2c1cnn2-c1ccc(OC)cc1	-12	8	-51	-235	39	-41	·
NCC(c1ccccc1Cl)c1c[nH]c2ccccc12 (configuration not stated)	-2	-5	14	7	2	14	·
Cc1ccc2oc(C(=O)Nc3nnc(C)s3)c(C)c2c1	-21	-4	-39	-90	31	-42	·
CS(=O)(=O)Nc1cccc(NC(=O)C2Cc3c(-c4cccc(F)c4)ccnc3O2)c1 (configuration not stated)	25	·	·	66*	-20	67	64*
CCC(C(=O)NCc1cccs1)n1nc(C)n2c(cc3occc32)c1=O (configuration not stated)	6	2	-7	20	1	-3	·
C/C(=N\NC(=O)c1cc(C2CC2)nc2ccccc12)c1ccc(O)cc1O	4	18	58	56*	17	69	65*
CCCOc1ccc(NC(=O)CC2C(=O)N(CC)C(=S)N2CCCN2CCN(Cc3ccccc3)CC2)cc1 (configuration not stated)	2	-41	73*	76*	20	1	80*
Cc1cc(C)c(NC(=O)CSc2nc3ccc(NC(=O)CSc4nnnn4-c4ccccc4)cc3s2)c(C)c1	-2	2	16	84*	-30	-1	13
CC(=O)Nc1cncc(-c2cccc(S(C)(=O)=O)c2)n1	3	·	·	-4	13	-8	·
O=C(N/N=C\c1c(O)ccc2ccccc12)c1ccc(Cn2cccn2)o1	6	25	59	54*	-24	89*	67*
CCc1ccc(NC(=O)c2ccc(F)c(S(=O)(=O)N(CC)c3ccccc3)c2)cc1	9	-1	13	-1	3	30	·
CCOC(=O)C1=C(COC(=O)c2cccnc2Cl)NC(=O)NC1C (configuration not stated)	3	4	1	18	-8	10	·
C=CCC[C@@H](Cc1ccc(F)cc1)C(=O)OC[C@@H](Cc1c[nH]c2ccccc12)NC(=O)[C@H](CC=C)CC(=O)N[C@H](CO)Cc1ccccc1	28	1	49	52*	-3	63	38
SMILES	TROY NFkB inh	LMP1 NFkB inh	MITF TRPM1 inh	Peg3 prom inh-1	TWEAK-Fn14 inh	Shn3 3UTR inh	Peg3 prom inh-2
CN(C)CCNC(=O)c1cccc2nc3cccc(F)c3nc12	-95	-1	77*	105*	-51	91*	98*
COc1ccc(-c2n[nH]c(C)c2-c2cscn2)c(O)c1	4	-1	-1	4	11	14	·
c1cncc(-c2nc(NCC3COc4ccccc4O3)c3ccccc3n2)c1 (configuration not stated)	25	-4	-32	58*	38	18	68*
Cc1cc(/C=C(\C#N)C(=O)NCc2ccco2)c(C)n1-c1ccc(C(=O)O)cc1	-16	1	6	11	2	6	·
OCCCn1c(C2CCCN2c2nc(-c3ccc(F)cc3)cs2)nc2cc(Cl)c(N3CCCCC3)cc21 (configuration not stated)	13	-6	18	56*	17	21	21
COC(=O)NC1(C(F)(F)F)C(=O)Nc2c1c(=O)n(C)c(=O)n2C (configuration not stated)	-3	3	-14	3	-15	-10	·
Cc1cc(C)c2c(N)c(C(=O)Nc3ncc(C)s3)sc2n1	5	77*	88*	101*	79*	76	89*
c1ccc(CN2CCC(Nc3nc(-c4cccnc4)nc4ccccc34)CC2)cc1	-2	-9	-4	100*	-87	6	70*
CN(C)CCNC(=O)c1sc2nc(-c3ccccc3)cc(C(F)(F)F)c2c1N	-1	-7	8	61*	-24	2	70*
Cc1ccc2[nH]c3c(c2c1)CCCC3NC(=O)CCl (configuration not stated)	7	87*	55	82*	71*	24	89*
CCn1c(C)cc(C(=O)COC(=O)c2ccccc2[N+](=O)[O-])c1C	90*	87*	97*	94*	105*	94*	91*
N/C(=N\OC(=O)c1ccc(Br)cc1)c1ccccc1	-7	-41	-74	-250	27	-39	·
COc1cccc(-c2nnc3n2N=C(C(C)(C)C)CS3)c1	64*	65*	?	98*	92*	-3	75*
